Target: Voltage-gated potassium channel subunit beta-2 (Rattus norvegicus) (UniProt P62483)
Assay: inhibitors of rat Kvbeta2 reductase activity – biochemical, NADPH fluorescence, primary screen (AID 622);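 also: slope of raw intensity against log time taken from 70 to 1610 s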
Details: recombinant KvBeta, 4-cyanobenzaldehyde reduction, at 10 µM, active compounds read high;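 active = fluorescence slope higher than the sample average by over 3 SD (cut at about -0.22 in these data, passing the limit was not always enough); inactive = the rest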

Sequence of Voltage-gated potassium channel subunit beta-2 (Rattus norvegicus) (P62483 whole entry, looked up): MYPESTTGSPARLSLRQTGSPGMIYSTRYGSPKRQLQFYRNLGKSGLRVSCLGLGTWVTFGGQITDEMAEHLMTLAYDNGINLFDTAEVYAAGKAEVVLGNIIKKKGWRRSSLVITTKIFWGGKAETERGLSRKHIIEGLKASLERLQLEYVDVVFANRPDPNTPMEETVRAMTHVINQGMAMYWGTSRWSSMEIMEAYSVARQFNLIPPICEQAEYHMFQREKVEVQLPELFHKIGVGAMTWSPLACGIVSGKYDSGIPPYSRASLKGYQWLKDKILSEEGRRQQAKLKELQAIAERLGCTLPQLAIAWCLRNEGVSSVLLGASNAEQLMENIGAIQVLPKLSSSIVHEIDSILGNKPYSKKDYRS

Fluorescence slope, inactive:
CCc1nnc(NC(=O)OCc2ccccc2)s1 -0.579
O=C(C1CC1)N(Cc1ccco1)c1nc(-c2ccccc2)cs1 -0.445
Cc1ccccc1OCCN1C(=O)NC2(CCc3ccccc32)C1=O (stereo not given) -0.297
COc1ccc(OC(C)C(=O)N2CC(C)OC(C)C2)cc1 (stereo not given) -0.566
CCOC(=O)C(C)On1c(SC(C)C(=O)OCC)nc2ccccc2c1=O (stereo not given) -0.582
O=C(COC(=O)Cc1cccc(C(F)(F)F)c1)NCC1CCCO1 (stereo not given) -0.497
CCCc1[nH]nc2c1C(c1cccc(OC(=O)c3ccco3)c1)C(C#N)=C(N)O2 (stereo not given) -0.471
CS(=O)(=O)N(CC(=O)N1CCN(c2cccc(Cl)c2)CC1)C1CCCCC1 -0.576
Clc1ccccc1OCc1nn2c(-c3ccncc3)nnc2s1 -0.298
Cc1cccc(N2CCN(C(=O)c3cc4c(=O)[nH]c5ccccc5c4n3C)CC2)c1C -0.529
N#CC(C(=O)C1CCCCC1)c1nc2ccccc2[nH]1 (stereo not given) -0.6
Cc1nc2ccccc2c2oc(C(=O)NCc3ccccn3)cc12 -0.397
COCCN(CC(=O)NC1CCCCC1)C(=O)CSc1nc2ccccc2o1 -0.469
Cc1ncoc1C(=O)Nc1cccc(Cl)c1C -0.302
COc1cccc(OC)c1C(=O)N1CCOCC1 -0.536
COC(=O)c1ccccc1NC(=O)c1noc2c1CC(C(C)(C)C)CC2 (stereo not given) -0.559
Cc1ccc(-c2cc(C(F)F)nc(NCc3cccnc3)n2)cc1 -0.467
O=C(NCc1ccccc1)N1CCn2c(nc3ccccc32)C1 -0.413
COc1ccc(CN(C)CC(=O)c2c(N)n(Cc3ccccc3)c(=O)n(C)c2=O)c(OC)c1 -0.579
Cc1nc(C)c(C(=O)Nc2ccc(Oc3ccccc3)cc2)o1 -0.306
CCOc1ccc2nc(NC(=O)C(NS(=O)(=O)c3cccs3)C(C)C)sc2c1 (stereo not given) -0.423
CC1CCN(CCCNC(=O)c2cn(C)c3ccc(S(=O)(=O)N4CCCC4)cc3c2=O)CC1 -0.321
COCCN1C(=O)C(=O)/C(=C(/O)c2cccc(OC)c2)C1c1ccncc1 (stereo not given) -0.578
C[C@H](NC(=O)Nc1ccccc1F)C(=O)O -0.602
Nc1c(Sc2ccccc2)c(=O)[nH]c(=O)n1Cc1ccccc1 -0.249
Cc1ccc(C)c(Cn2c(=O)n(CCC(=O)NCc3ccco3)c(=O)c3sccc32)c1 -0.572
CCn1c(=S)sc2nc(C)sc21 -0.598
CC(C)(C)OC(=O)N1CCOCCOCCN(C(=O)OC(C)(C)C)CCOCCOCC1 -0.579
O=C(NC1CCCCC1)C(c1ccco1)N(Cc1cccnc1)C(=O)C1COc2ccccc2O1 (stereo not given) -0.607
COC(=O)c1c(-c2ccc(F)cc2)noc1N -0.278
Cn1ccnc1C(O)c1ccco1 (stereo not given) -0.422
O=C(NCCN1CCOCC1)c1ccc2c(c1)N(Cc1ccccc1)C(=O)CS2 -0.564
N#CC1=C(N)n2c(s/c(=C\c3ccco3)c2=O)=C(C#N)C1c1ccco1 (stereo not given) -0.565
c1ccc2c(c1)ccc1nnc(-c3ccc4c(c3)OCO4)n12 -0.58
COc1cccc(-c2cc(C(=O)Nc3cc(C)n(Cc4ccc(Cl)cc4)n3)no2)c1 -0.211
CCC(C)n1[nH]c(=O)c2c(C)cc(C)nc21 (stereo not given) -0.565
CN(CC(=O)Nc1ccncc1)S(=O)(=O)c1ccccc1 -0.432
CC(=O)Oc1cccc(/C=c2\sc3nc(-c4ccco4)nn3c2=O)c1 -0.549
Cn1c(=O)cc(OCC(=O)N2CCN(c3cccc(C(F)(F)F)c3)CC2)c2ccccc21 -0.426
C=CCc1cc(C(=O)N2CCCCC2)ccc1O -0.523
